Inconclusive results are not listed. Activity calls are given as the source filed them. The calls were made as follows, unless noted: active = hit-call score of the fitted dose curve at least 0.9, where 1 is the maximum; inconclusive = response in the unintended direction; inactive = score below 0.9. Peptide text beside a SMILES is read from it.

The values below come from PubChem BioAssay (EPA / NIEHS).

System in the first test: not listed separately
The experiment in a line: CCTE_Mundy_HCI_iCellGluta_NOG_NeuronCount: CCTE's Neurite Outgrowth Assay in iCellGluta cells for Neuron Count, Mundy Lab (AID 2284340).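 Also: cells fixed about 48 h after compound addition.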
Settings: not given
Put shortly: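 Neuron count read by automated high-content imaging of Hoechst 33342 and betaIII-tubulin/Alexa Fluor-488 labelling in human iPSC glutamatergic neurons. Activity fitted relative to DMSO.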
With `COC(=O)[C@H](Cc1ccccc1)NC(=O)[C@@H](N)CC(=O)O` (H-Asp-Phe-OMe), the call was inactive. For `O=C(O)C(F)(F)C(F)(F)C(F)(F)C(F)(F)C(=O)O`, the result was inactive. Still for that read-out and setting: under `Cc1c(C(=O)c2c[nH]n(C)c2=O)ccc(S(C)(=O)=O)c1C1=NOCC1` stands “inactive”.

As for `CCCCNS(=O)(=O)c1ccccc1`, the outcome was inactive.

System in another test: not listed separately
The test is described as follows: CCTE_Mundy_HCI_iCellGluta_NOG_NeuriteCount: CCTE's Neurite Outgrowth Assay in iCellGluta cells for Neurite Count, Mundy Lab (AID 2284342).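 Also: chemical exposure about 48 hours starting 2 hours after plating.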
Settings: not given
As to `Cc1noc(NS(=O)(=O)c2ccc(N)cc2)c1C`, the result was inactive. Same read-out and setting: under `COC(=O)[C@H](Cc1ccccc1)NC(=O)[C@@H](N)CC(=O)O` (H-Asp-Phe-OMe) stands “inactive”; under `O=C(O)C(F)(F)C(F)(F)C(F)(F)C(F)(F)C(=O)O`, “inactive”; under `Cc1c(C(=O)c2c[nH]n(C)c2=O)ccc(S(C)(=O)=O)c1C1=NOCC1`, “inactive”.

With `CCCCNS(=O)(=O)c1ccccc1`, the call was inactive.

The next test deals with SERPINA7 (gene 6906). The experiment in a line: CCTE_GLTED_hTBG: CCTE's human Thyroxine-binding Globulin (TBG) Inhibition Assay, Great Lakes Toxicology and Ecology Division (GLTED) Lab (AID 2284343).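 Also: active chemicals lower fluorescence versus DMSO baseline by displacing probe.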
Settings: not given
The gist of the method: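 Steps: combine TBG with chemical; incubate 2 hours so that disruptors release ANSA; record fluorescence (380 ex, 475 em). Loss of signal was fitted against DMSO controls.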
On to `O=S(=O)(O)c1ccc(N=Nc2c(O)ccc3ccccc23)cc1`, for which the AC50 is 19 µM (active). On the same count and under the same terms, under `CC(C)(c1ccccc1)c1ccc(Nc2ccc(C(C)(C)c3ccccc3)cc2)cc1` stands 25.2 µM (active). Consider `Oc1ccccc1Cc1ccccc1O`, for which the AC50 was 8.67 µM (active). Still for that read-out and setting: under `O=C(OCCc1ccccc1)c1ccccc1` stands 22.6 µM (active). The same measure, in the same setting: the result for `O=C(Oc1ccccc1)c1ccccc1O` reads 2.52 µM (active); that for `CC(CCC(=O)O)(c1ccc(O)cc1)c1ccc(O)cc1`, 37.7 µM (active). For the compound `CCCCNS(=O)(=O)c1ccc(C)cc1`, the AC50 was 21.4 µM (active). Still for that read-out and setting: under `COc1cc(O)c(C(=O)c2ccccc2)cc1S(=O)(=O)O` stands 29.8 µM (active). For the compound `COc1ccc(-c2coc3cc(O)cc(O)c3c2=O)cc1`, the AC50 is 23 µM (active). In the case of `Oc1ccc(-c2ccccc2)c(Cl)c1`, the AC50 was 15.4 µM (active). On the same count and under the same terms, under `COc1ccc(C(=O)c2ccccc2)c(O)c1` stands 7.45 µM (active).

With `CCCCCCCOC(=O)c1ccc(O)cc1`, the AC50 is 10.6 µM (active). On the same count and under the same terms, the result for `CC1=NN(c2ccc(S(=O)(=O)O)cc2)C(=O)C1N=Nc1ccccc1` (configuration not stated) reads 27.3 µM (active); that for `CCCCOCCOC(=O)COc1ccc(Cl)cc1Cl`, 12.7 µM (active). On to `CCCCCC[C@@H](O)C/C=C\CCCCCCCC(=O)OCC(O)CO` (some centres not stated), for which the AC50 is 26.9 µM (active). The same measure, in the same setting: the result for `CCCCCCCCCCCCc1ccc(O)cc1` reads 6.15 µM (active). The same measure, in the same setting: under `Cc1ccc(C)c(OCCCC(C)(C)C(=O)O)c1` stands 27 µM (active); under `Cc1ccc([N+](=O)[O-])cc1N`, 50 µM (active). With `CCOC(=O)C1=NOC(c2ccccc2)(c2ccccc2)C1`, the AC50 is 2.68 µM (active).

System in a further test: not listed separately
The test is described as follows: CCTE_Deisenroth_H295R-HTRF_384WELL_ESTRADIOL: CCTE's H295R-HTRF Assay Evaluation of Estradiol Concentration, Deisenroth Lab (AID 2284361; active = hit-call score of the fitted dose curve at least 0.9, where 1 is the maximum; inactive = score below 0.9). The conditions noted are these: actives raise or lower the signal. The gist of the method:
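Estradiol secreted into medium by H295R adrenocortical cells, quantified by HTRF after 48 h dosing over a nine-point 0.001 - 100 uM final range; gain or loss versus DMSO. Parallel ATP-luminescence viability readout; n=5 experiments.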
Take `N#Cc1ccc(C(c2ccc(C#N)cc2)n2cncn2)cc1`: the outcome was inactive.

In the case of `C=C[C@@]1(C)CC(=O)[C@]2(O)[C@@]3(C)[C@@H](O)CCC(C)(C)[C@@H]3[C@H](O)[C@H](OC(C)=O)[C@@]2(C)O1`, the AC50 is 3.68 µM (active). Regarding `CC(C)(C)NC(=O)[C@H]1CC[C@H]2[C@@H]3CC[C@H]4NC(=O)C=C[C@]4(C)[C@H]3CC[C@]12C`, the compound was called inactive.

System in the next test: not listed separately
The experiment in a line: CCTE_Deisenroth_H295R-HTRF_384WELL_TESTOSTERONE: CCTE's H295R-HTRF Assay Evaluation of Testosterone Concentration, Deisenroth Lab (AID 2284373; active = hit-call score of the fitted dose curve at least 0.9, where 1 is the maximum; inactive = score below 0.9). The conditions noted are these: actives raise or lower the signal. As to the method:
CCTE_Deisenroth_H295R-HTRF_384WELL assay is a cell-based, multiplex-readout assay that uses H295R, a human adrenocortical carcinoma cell line, with measurements taken at 48 hours after chemical dosing in a 384-well microplateCCTE_Deisenroth_H295R-HTRF_384WELL_TESTOSTERONE is one of 3 assay components calculated in the CCTE_Deisenroth_H295R-HTRF_384WELL assay (2 hormones and 1 viability components). It is designed to make measurements of hormone induction, a form of inducible reporter, as detected with Homogenous Time Resolved Fluorescence immunoassay technology.This assay endpoint, CCTE_Deisenroth_H295R-HTRF_384WELL_TESTOSTERONE, was analyzed with bidirectional fitting relative to DMSO as the negative control and baseline of activity. Using a type of inducible reporter, gain or loss-of-signal activity using Homogenous Time Resolved Fluorescence technology was used to understand synthesis of testosterone in the H295R cell line at 48hr of chemical exposure. To generalize the intended target to other relatable targets, this assay endpoint is annotated to the steroid hormone intended target family, where the subfamily is androgens.
Standard operating procedures for the cell culture medium, maintenance, expansion, and cryopreservation of the NCI-H295R adrenocortical carcinoma adherent cell line were adopted directly from guideline specifications7,13. The assay workflow follows a three-day protocol consistent with the paradigm defined in OECD TG 456 and U.S. EPA OCSPP Guideline 890.1550. On day 0, cells are plated in 384-well microplates and acclimated for 24 hours. On Day 1, test chemicals are dispensed into separate 384-well microplates in a nine-point 2X dilution series (0.002 - 200 uM). […] Fluorescent endpoint measurements are conducted with a microplate reader equipped with an HTRF-compatible filter set (ex: 320 (10) […]; em: 620 (10) and 665 (10) nM). […] After collecting conditioned medium samples on Day 3, the viability assay is immediately performed and luminescence readings measured on a microplate reader. […]
With `N#Cc1ccc(C(c2ccc(C#N)cc2)n2cncn2)cc1`, the compound was classed as inactive. Regarding `C=C[C@@]1(C)CC(=O)[C@]2(O)[C@@]3(C)[C@@H](O)CCC(C)(C)[C@@H]3[C@H](O)[C@H](OC(C)=O)[C@@]2(C)O1`, the AC50 was 0.566 µM (active). Consider `CC(C)(C)NC(=O)[C@H]1CC[C@H]2[C@@H]3CC[C@H]4NC(=O)C=C[C@]4(C)[C@H]3CC[C@]12C`, for which the compound was called inactive.

System in the next test: not listed separately
The test is described as follows: CCTE_Deisenroth_H295R-HTRF_384WELL_CTOX: Cytotoxicity Assessment in CCTE's H295R-HTRF Assay, Deisenroth Lab (AID 2284380).
Settings: not given
The gist of the method: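 Luminescent ATP viability readout (CellTiter-Glo 2.0), multiplexed on plates used for hormone sampling, after 48 h chemical exposure. Human H295R cells; final concentrations 0.001–100 uM in nine steps, technical triplicates, five experiments; DMSO baseline.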
Turning to `N#Cc1ccc(C(c2ccc(C#N)cc2)n2cncn2)cc1`, the result was inactive.

Consider `C=C[C@@]1(C)CC(=O)[C@]2(O)[C@@]3(C)[C@@H](O)CCC(C)(C)[C@@H]3[C@H](O)[C@H](OC(C)=O)[C@@]2(C)O1`, for which the compound was called inactive. With `CC(C)(C)NC(=O)[C@H]1CC[C@H]2[C@@H]3CC[C@H]4NC(=O)C=C[C@]4(C)[C@H]3CC[C@]12C`, the result was inactive.
